Activity calls are given as the source filed them. How the source made its calls: active means hit-call score of the fitted dose curve at least 0.9, where 1 is the maximum; inactive means score below 0.9.

The AC50 is the midpoint of the concentration-response curve, whichever way the signal moves.

Experiment [1] is described as follows: ATG_CRE_CIS: Attagene CIS-FACTORIAL HepG2 Assay for human cAMP Responsive Element (CRE) binding protein 3 (AID 2282926). The following applies: HepG2 CRE cis-reporter, Attagene multiplexed mRNA; actives raise or lower the signal. Put shortly: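 Induced reporter mRNA from a CRE cis element, measured in HepG2 among many multiplexed units at 24 h. Detection used RT-PCR plus capillary electrophoresis of fluorescent fragments; DMSO served as negative control.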

Experiment [2] deals with CCAAT/enhancer-binding protein beta (Homo sapiens) (UniProt P17676). Briefly: ATG_C_EBP_CIS: Attagene CIS-FACTORIAL HepG2 Assay for human CCAAT/Enhancer Binding Protein (C/EBP) beta (AID 2282927). The following applies: HepG2 Attagene cis-factorial transcription factor reporter; actives raise or lower the signal. Put shortly:
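Following a 24 h incubation with test chemical, transfected HepG2 cells yielded RNA whose reporter transcripts were quantified by RT-PCR and fluorescent capillary electrophoresis, with DMSO serving as baseline for bidirectional fitting.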

Experiment [3] in a line: ATG_CMV_CIS: Attagene CIS-FACTORIAL HepG2 Assay for human CMV (Internal Marker) (AID 2282928).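 Further: endpoint acts as a background internal control marker rather than a target.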 The following applies: HepG2 CMV promoter reporter, transcription factor profiling; actives raise or lower the signal. A digest of the protocol:
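24 h chemical treatment, HepG2 with transient multi-reporter transfection; RNA → oligo(dT) RT → PCR → 6-FAM extension → HpaI digest → CE fluorescence. Bidirectional fit, DMSO negative control.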

Experiment [4] can be described thus: ATG_DR4_LXR_CIS: Attagene CIS-FACTORIAL HepG2 Assay for human Liver X Receptor (LXR), DR4 submotif (AID 2282929). The note with it: HepG2 Attagene DR4 cis-reporter, mRNA transcription; actives raise or lower the signal. A digest of the protocol: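 The endpoint is DR4-element-driven reporter transcripts after 24 h chemical exposure of transfected HepG2 cells. These were measured via RT-PCR and capillary electrophoresis, and gain or loss of signal was fitted relative to DMSO controls.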

The target of experiment [5] is Aryl hydrocarbon receptor (Homo sapiens) (UniProt P35869). Kind of experiment: ATG_Ahr_CIS: Attagene CIS-FACTORIAL HepG2 Assay for human Aryl Hydrocarbon Receptor (Ahr) (AID 2282930). The following applies: HepG2 AhR cis-factorial reporter transcription; actives raise or lower the signal. Put shortly:
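Values derive from bidirectional fitting against DMSO negative control. Underlying signal: cis-element reporter mRNA in transiently transfected HepG2, harvested 24 h post-dose and measured by RT-PCR plus capillary electrophoresis.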

Experiment [6] in a line: ATG_AP_2_CIS: Attagene CIS-FACTORIAL HepG2 Assay for human Activator Protein 2 (AP-2) (AID 2282932). The following applies: HepG2 AP-2 cis-reporter, Attagene transcription factor profiling; actives raise or lower the signal. A digest of the protocol: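 Assay in transfected HepG2 with promoter-regulated reporters, 24 h incubation after dosing. Signal is reporter mRNA fluorescence (RT-PCR, capillary electrophoresis), analysed for both increases and decreases relative to DMSO controls.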

A short description of experiment [7]: ATG_BRE_CIS: Attagene CIS-FACTORIAL HepG2 Assay for human Bone Morphogenetic Protein (BMP) Response Element (BRE) (AID 2282933). The note with it: HepG2 BMP response element reporter, Attagene transcription factor profiling; actives raise or lower the signal. A digest of the protocol:
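Read-out: reporter mRNA induction quantified by RT-PCR and capillary electrophoresis after 24 h chemical exposure of transfected HepG2 cells. Endogenous factor activity on the BMP response element; gain or loss fitted against DMSO baseline.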

For experiment [8], the target named is Retinoic acid receptor alpha (Homo sapiens) (UniProt P10276). Kind of experiment: ATG_DR5_RAR_CIS: Attagene CIS-FACTORIAL HepG2 Assay for human Retinoic Acid Receptor Alpha (RARE), DR5 submotif (AID 2282934). The note with it: HepG2 Attagene cis-factorial RARE DR5 reporter, mRNA; actives raise or lower the signal. A digest of the protocol:
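Endpoint fitted in both directions relative to DMSO as negative control. It reflects DR5 cis-element reporter mRNA induction in transiently transfected HepG2 cells, measured 24 h after dosing through RT-PCR and fluorescent capillary electrophoresis.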

The target in experiment [9] is Transcription factor E2F1 (Homo sapiens) (UniProt Q01094). Briefly: ATG_E2F_CIS: Attagene CIS-FACTORIAL HepG2 Assay for human E2F Transcription Factor 1 (AID 2282935). The note with it: HepG2 Attagene cis-reporter, E2F reporter RNA transcripts; actives raise or lower the signal. Put shortly: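 In this cis-factorial format, endogenous factor activity drives transfected reporters in HepG2; transcripts collected at 24 h are quantified by fluorescence after RT-PCR and capillary separation.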

A short description of experiment [10]: ATG_E_Box_CIS: Attagene CIS-FACTORIAL HepG2 Assay for human Enhancer Box (E-box) (AID 2282936). The note with it: HepG2 E-box cis-reporter transcription, actives raise or lower the signal. Put shortly: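 Measured 24 h post-dosing in HepG2 cells transfected with multiple cis-regulated reporter units, signal being reporter mRNA induction detected by fluorescent RT-PCR with capillary electrophoresis; gain or loss fitted against DMSO.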

A short description of experiment [11]: ATG_EGR_CIS: Attagene CIS-FACTORIAL HepG2 Assay for human Early Growth Response 1 (EGR1) (AID 2282938). The following applies: HepG2 Attagene CIS-FACTORIAL EGR reporter mRNA; actives raise or lower the signal. A digest of the protocol: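 After 24 h compound exposure, RNA from reporter-transfected HepG2 cells was reverse-transcribed, PCR-amplified, fluorescently labelled and resolved by capillary electrophoresis. EGR1 reporter transcript changes, up or down, were fitted against DMSO, reflecting endogenous transcription-factor activity.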

Experiment [12] is described as follows: ATG_M_19_CIS: Attagene CIS-FACTORIAL HepG2 Assay for M19 Transcription Factor (Internal Marker) (AID 2282939). The following applies: HepG2 Attagene CIS-FACTORIAL M19 internal marker reporter; actives raise or lower the signal. Put shortly:
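Readout: fluorescent reporter-transcript fragments by capillary electrophoresis after RT-PCR. Human HepG2 liver cells carried transfected MRTU constructs reporting endogenous transcription-factor activity; exposure 24 h. Gain or loss of signal fitted relative to DMSO.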

Experiment [13] in a line: ATG_ERE_CIS: Attagene CIS-FACTORIAL HepG2 Assay for Estrogen Response Element (ERE) (AID 2282940). The note with it: HepG2 ERE cis-reporter, Attagene RNA transcript; actives raise or lower the signal. Put shortly: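 Readout: reporter mRNA induction by RT-PCR, FAM-labelled primer extension, HpaI digestion and capillary electrophoresis, 24 h after dosing transfected HepG2 cells. Endogenous transcription factors act on cis-element-regulated reporters. Gain or loss fitted against DMSO.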

Experiment [14] addresses Hepatocyte nuclear factor 3-beta (Homo sapiens) (UniProt Q9Y261). Briefly: ATG_FoxA2_CIS: Attagene CIS-FACTORIAL HepG2 Assay for human Forkhead box A2 (FOXA2) (AID 2282942). The note with it: HepG2 cis-reporter transcription factor activity, 24 h; actives raise or lower the signal. Put shortly: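 Endogenous transcription factor activity is captured via cis-element-driven reporter transcripts in transfected HepG2. Total RNA taken at 24 h post-dosing; labelled RT-PCR products resolved by capillary electrophoresis. Gain or loss fitted versus DMSO.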

Experiment [15] in a line: ATG_FoxO_CIS: Attagene CIS-FACTORIAL HepG2 Assay for human Forkhead box O (FoxO) (AID 2282943). The note with it: HepG2 Attagene cis-reporter, FoxO element, mRNA; actives raise or lower the signal. Put shortly:
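Values reflect reporter mRNA induction or loss in HepG2 cells 24 h post-dosing, fitted bidirectionally with DMSO as negative control and baseline. Detection used RT-PCR and fluorescence capillary electrophoresis.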

A short description of experiment [16]: ATG_GATA_CIS: Attagene CIS-FACTORIAL HepG2 Assay for human GATA Binding Protein (AID 2282944). The note with it: HepG2 GATA cis-element reporter, Attagene multiplex mRNA; actives raise or lower the signal. A digest of the protocol: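 Read-out: fluorescent reporter mRNA fragments resolved by capillary electrophoresis after RT-PCR. Human liver HepG2 cells carried transiently transfected cis-regulated reporter constructs; chemicals incubated 24 h; gain or loss of signal fitted relative to DMSO.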

The nature of experiment [17]: ATG_M_61_CIS: Attagene CIS-FACTORIAL HepG2 Assay for M61 Transcription Factor (Internal Marker) (AID 2282937). The following applies: HepG2 Attagene CIS-FACTORIAL M61 internal marker reporter; actives raise or lower the signal. A digest of the protocol:
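Readout is reporter mRNA by RT-PCR, fluorescent primer extension and capillary electrophoresis, with gain or loss fitted relative to DMSO. Transfected HepG2 cells carrying endogenous-TF-driven cis reporters were exposed to chemicals for 24 hours.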

A short description of experiment [18]: ATG_AP_1_CIS: Attagene CIS-FACTORIAL HepG2 Assay for human Activator Protein 1 (AP-1) (AID 2282931). The following applies: HepG2 Attagene cis-factorial AP-1 reporter mRNA; actives raise or lower the signal. A digest of the protocol: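 Readout is reporter transcript level from endogenous transcription factor activity, quantified by RT-PCR with fluorescent primer extension and capillary electrophoresis. Transiently transfected HepG2 cells, 24 h exposure. Curves fitted both directions versus DMSO.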

Experiment [19] can be described thus: ATG_Ets_CIS: Attagene CIS-FACTORIAL HepG2 Assay for human Erythroblast Transformation Specific (ETS) (AID 2282941). The following applies: HepG2 ETS cis-reporter transcription, actives raise or lower the signal. Put shortly: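 Cis-regulated reporter mRNA induction in HepG2 (transient transfection), 24 h exposure, RT-PCR plus capillary electrophoresis detection; DMSO serves as negative control and baseline.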

Chain of Hepatocyte nuclear factor 3-beta (Homo sapiens) (Q9Y261 whole entry, looked up): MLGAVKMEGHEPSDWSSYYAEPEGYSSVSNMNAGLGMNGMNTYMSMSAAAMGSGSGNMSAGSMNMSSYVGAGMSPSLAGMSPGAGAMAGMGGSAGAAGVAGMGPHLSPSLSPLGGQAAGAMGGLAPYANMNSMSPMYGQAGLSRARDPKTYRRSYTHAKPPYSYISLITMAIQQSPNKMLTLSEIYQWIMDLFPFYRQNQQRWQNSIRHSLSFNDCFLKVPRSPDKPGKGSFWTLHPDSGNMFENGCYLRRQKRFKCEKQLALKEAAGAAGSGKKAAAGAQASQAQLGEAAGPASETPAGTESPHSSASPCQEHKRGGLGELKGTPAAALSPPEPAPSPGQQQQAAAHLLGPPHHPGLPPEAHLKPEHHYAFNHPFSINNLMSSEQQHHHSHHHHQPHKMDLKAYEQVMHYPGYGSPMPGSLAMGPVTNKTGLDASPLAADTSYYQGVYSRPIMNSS
Chain of CCAAT/enhancer-binding protein beta (Homo sapiens) (P17676 whole entry, looked up): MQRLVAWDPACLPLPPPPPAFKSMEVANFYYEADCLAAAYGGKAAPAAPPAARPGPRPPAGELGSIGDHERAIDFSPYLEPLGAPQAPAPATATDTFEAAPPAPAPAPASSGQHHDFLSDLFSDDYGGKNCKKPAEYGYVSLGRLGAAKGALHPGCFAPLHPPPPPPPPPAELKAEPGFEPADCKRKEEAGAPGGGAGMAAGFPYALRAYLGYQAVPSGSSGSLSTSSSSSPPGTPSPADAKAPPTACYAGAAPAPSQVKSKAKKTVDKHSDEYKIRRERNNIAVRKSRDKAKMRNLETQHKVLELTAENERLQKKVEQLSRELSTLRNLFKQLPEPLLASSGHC
Chain of Retinoic acid receptor alpha (Homo sapiens) (P10276 whole entry, looked up): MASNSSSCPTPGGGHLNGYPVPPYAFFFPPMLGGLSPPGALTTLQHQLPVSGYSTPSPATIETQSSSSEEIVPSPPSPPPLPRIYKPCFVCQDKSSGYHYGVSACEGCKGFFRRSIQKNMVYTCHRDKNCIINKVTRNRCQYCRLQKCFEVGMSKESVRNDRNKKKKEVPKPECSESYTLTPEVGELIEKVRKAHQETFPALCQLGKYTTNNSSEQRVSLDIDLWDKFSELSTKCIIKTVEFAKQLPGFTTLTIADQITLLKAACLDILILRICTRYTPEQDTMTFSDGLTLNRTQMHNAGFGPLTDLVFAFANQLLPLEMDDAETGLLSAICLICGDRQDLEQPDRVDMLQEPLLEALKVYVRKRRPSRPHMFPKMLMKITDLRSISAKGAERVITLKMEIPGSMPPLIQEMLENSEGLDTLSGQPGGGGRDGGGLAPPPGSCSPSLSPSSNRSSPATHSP
Chain of Transcription factor E2F1 (Homo sapiens) (Q01094 whole entry, looked up): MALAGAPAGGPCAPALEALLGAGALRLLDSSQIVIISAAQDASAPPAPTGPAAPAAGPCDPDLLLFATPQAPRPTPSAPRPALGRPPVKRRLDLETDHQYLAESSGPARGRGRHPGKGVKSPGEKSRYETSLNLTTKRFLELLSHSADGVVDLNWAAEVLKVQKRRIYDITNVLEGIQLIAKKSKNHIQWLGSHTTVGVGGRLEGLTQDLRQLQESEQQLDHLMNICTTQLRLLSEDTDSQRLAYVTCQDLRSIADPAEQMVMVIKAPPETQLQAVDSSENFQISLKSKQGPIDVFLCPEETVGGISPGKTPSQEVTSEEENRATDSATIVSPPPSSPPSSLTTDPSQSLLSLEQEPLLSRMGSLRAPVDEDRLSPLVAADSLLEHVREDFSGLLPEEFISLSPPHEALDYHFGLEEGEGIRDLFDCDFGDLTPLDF
Chain of Aryl hydrocarbon receptor (Homo sapiens) (P35869 whole entry, looked up): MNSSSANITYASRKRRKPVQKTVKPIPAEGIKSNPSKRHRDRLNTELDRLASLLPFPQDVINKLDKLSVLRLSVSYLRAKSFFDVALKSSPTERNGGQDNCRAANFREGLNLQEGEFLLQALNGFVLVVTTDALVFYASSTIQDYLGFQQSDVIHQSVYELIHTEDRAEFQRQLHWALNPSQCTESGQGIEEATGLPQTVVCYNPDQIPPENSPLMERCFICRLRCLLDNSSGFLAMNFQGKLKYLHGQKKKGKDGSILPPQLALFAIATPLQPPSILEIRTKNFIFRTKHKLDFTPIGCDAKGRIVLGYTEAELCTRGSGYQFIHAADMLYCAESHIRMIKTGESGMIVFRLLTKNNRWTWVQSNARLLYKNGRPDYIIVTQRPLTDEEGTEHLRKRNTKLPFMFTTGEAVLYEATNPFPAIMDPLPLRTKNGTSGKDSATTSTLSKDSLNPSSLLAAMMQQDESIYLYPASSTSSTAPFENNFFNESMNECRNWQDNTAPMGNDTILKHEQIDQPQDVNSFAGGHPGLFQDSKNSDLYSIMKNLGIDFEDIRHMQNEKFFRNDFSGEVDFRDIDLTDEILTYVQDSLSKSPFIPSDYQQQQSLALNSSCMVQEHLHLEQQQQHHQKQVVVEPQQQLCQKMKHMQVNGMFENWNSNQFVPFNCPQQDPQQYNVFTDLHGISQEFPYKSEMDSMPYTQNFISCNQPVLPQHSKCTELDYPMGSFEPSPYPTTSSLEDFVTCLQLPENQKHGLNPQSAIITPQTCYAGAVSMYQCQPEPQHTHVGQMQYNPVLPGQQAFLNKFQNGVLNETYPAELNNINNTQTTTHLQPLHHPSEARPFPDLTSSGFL

Turning to `NC(=O)C(F)(F)C(F)(F)C(F)(F)C(F)(F)C(N)=O`, the call in experiment [1], in experiment [2], in [3], in [4], in experiment [5] and in [6] was inactive. In addition, the result in [7], in experiment [8], in experiment [9], in experiment [10], in experiment [11] and in [12] was inactive. In addition, the molecule was called inactive in experiment [13], in experiment [14], in [15] and in [16].
As to `Cc1cc(O)c(C(C)(C)C)cc1C(C)(C)C`, the molecule was classed as inactive in experiment [1], in experiment [2], in [4], in [6], in [7] and in experiment [8]. The result in experiment [9], in [17], in experiment [11], in [13], in experiment [14] and in experiment [15] was inactive. In addition, the result in [16] was inactive. For the same molecule, the AC50 in [3] is 9.14 µM (active); in [10] it was 13.9 µM (active).
For `C#CC(O)CCC` (stereo unspecified), the call in experiment [1], in experiment [2], in experiment [3], in experiment [5], in [18] and in experiment [7] was inactive. Also, the result in experiment [8], in experiment [9], in experiment [10], in experiment [17], in [11] and in experiment [12] was inactive. The molecule was called inactive in experiment [19], in experiment [14], in experiment [15] and in experiment [16].
As for `FC(F)(F)C(F)(F)C(F)(F)C(F)(F)C(F)(F)C(F)(F)C(F)(F)CCI`, the molecule was called inactive in [1], in experiment [2], in experiment [3], in [5], in experiment [18] and in experiment [6]. The molecule was classed as inactive in experiment [7], in experiment [8], in experiment [9], in [10], in [11] and in [12]. Moreover, the molecule was called inactive in experiment [13], in experiment [19], in experiment [14], in experiment [15] and in experiment [16].
Turning to `O=C(F)C1(F)C(F)(F)C(F)(F)C(F)(F)C(F)(F)C1(F)F`, the outcome in experiment [1], in experiment [2], in [3], in experiment [4], in experiment [5] and in [18] was inactive. Further, the molecule was classed as inactive in experiment [6], in experiment [7], in experiment [8], in experiment [9], in experiment [10] and in experiment [17]. Besides, the outcome in experiment [11], in experiment [19], in experiment [14], in experiment [15] and in experiment [16] was inactive.
In the case of `O=C(Cl)C(F)(F)C(F)(F)C(F)(F)C(F)(F)C(F)(F)C(F)(F)C(F)(F)F`, the molecule was called inactive in experiment [1], in experiment [2], in experiment [4], in [6], in experiment [7] and in [8]. The molecule was called inactive in experiment [9], in experiment [10], in experiment [17], in experiment [11], in [12] and in experiment [19]. Further, the molecule was classed as inactive in experiment [14], in experiment [15] and in experiment [16]. Besides, the half-maximal activity concentration (AC50) is 63.3 µM (active) in experiment [3] and 66.7 µM (active) in [18].
With `CCN(CCO)S(=O)(=O)C(F)(F)C(F)(F)C(F)(F)C(F)(F)C(F)(F)C(F)(F)C(F)(F)C(F)(F)F`, the AC50 in experiment [1] is 28.9 µM (active). The outcome in [2], in [3], in experiment [4], in experiment [5], in [18] and in experiment [6] was inactive. The molecule was classed as inactive in experiment [7], in experiment [8], in [9], in [10], in experiment [17] and in experiment [11]. Further, the result in experiment [13], in [14], in [15] and in [16] was inactive.
For the molecule `Cc1cnccn1`, the call in experiment [1], in [2], in experiment [3], in experiment [4], in experiment [18] and in [6] was inactive. The result in [7], in [8], in [9], in experiment [10], in [11] and in experiment [12] was inactive. Further, the outcome in experiment [14], in experiment [15] and in [16] was inactive. In addition, in [5], the AC50 is 0.0965 µM (active).

The values above are taken from PubChem BioAssay (EPA / NIEHS).
